Bioassay records deposited in PubChem by National Center for Advancing Translational Sciences (NCATS).
Compounds with a hit are over-represented: about 8.7% of the library has one in this group of screens.
ALOX12 inh – ALOX12 (human) lipoxygenase inhibition; AID 1671190; 580,000 compounds, 1.1% hits; Potency, µM (series often up to 108 µM), for the others: at the top dose activity change, negative = inhibition, hits mostly inhibitors; purified 12hLO, xylenol orange hydroperoxide absorbance; also: % is scaled to controls: 0 for no effect and ±100 for the full control effect
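Purified human 12hLO (150 nM final) in 25 mM Hepes, 0.01% Triton X-100, pH 7.0 was preincubated 15 min at room temperature with compound. Then 40 uM arachidonic acid was added, 30 min. Hydroperoxide was read by Fe-XO absorbance ratio 573/405 nm.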
HP1b binding inh – inhibitors of HP1-beta chromodomain binding to methylated histone tails | Potency, µM (doses to about 114 µM), for inactives: top-dose activity change, negative = inhibition, actives largely listed as inhibitors | AID 540317 | AlphaScreen HP1-beta / biotin-H3K9me3 peptide binding | 390,000 compounds, 0.56% hits | P83916; also: nearly all actives have a fitted effect of over 70% in size
Target sequence (P83916 whole entry, looked up): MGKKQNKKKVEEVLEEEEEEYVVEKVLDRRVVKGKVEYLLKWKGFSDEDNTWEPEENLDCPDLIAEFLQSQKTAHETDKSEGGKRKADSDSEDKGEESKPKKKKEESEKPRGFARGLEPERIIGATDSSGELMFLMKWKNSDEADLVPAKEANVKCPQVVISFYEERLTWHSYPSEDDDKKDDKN
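Compound inhibition of the preformed complex between 50 nM HP1-beta and 50 nM biotinylated H3K9me3 peptide was read by AlphaScreen. Buffer was PBS pH 7.4 with 0.01% Tween-20. Incubations ran 30 min at room temperature, with 10 ug/mL donor/acceptor beads.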
JMJD2A Tudor – blocks the human JMJD2A Tudor domain; AlphaScreen JMJD2A-Tudor / H3K4me3 peptide binding; Potency, µM (titrated, usually from 114 µM), without a hit: at the top dose activity change, negative = inhibition, usual class: inhibitors; O75164; 390,000 compounds, 4.4% hits; also: % is scaled to controls: 0 for no effect and ±100 for the full control effect; nearly all actives have a fitted effect of over 50% in size
BAZ2B block – blocks human BAZ2B. Potency, µM (titrated, usually from 114 µM), for the others: top-dose activity change, negative = inhibition, most hits filed as inhibitors. AlphaScreen BAZ2B-H3K14Ac peptide displacement. 360,000 compounds, 4.4% hits. Q9UIF8. AID 504333; also: % is scaled to controls: 0 for no effect and ±100 for the full control effect; nearly all actives have a fitted effect of over 60% in size
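In this displacement format the biotinylated H3(5-23) peptide acetylated at Lys14 serves as ligand at 50 nM, with BAZ2B at 50 nM in PBS pH 7.4 containing 0.01% Tween-20. Donor and acceptor beads are 10 ug/mL final.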
G9a inh – blocks human histone lysine methyltransferase G9a; AID 504332; G9a H3K9 monomethylation, AlphaScreen, 2 h; Q96KQ7; 350,000 compounds, 8.8% hits; Potency, µM (series often up to 102 µM), inactives show at the top dose activity, negative = inhibition, usual class: inhibitors; also: % is scaled to controls: 0 for no effect and ±100 for the full control effect; nearly all actives have a fitted effect of over 75% in size
Target sequence (Q96KQ7 913-1193 limits assumed): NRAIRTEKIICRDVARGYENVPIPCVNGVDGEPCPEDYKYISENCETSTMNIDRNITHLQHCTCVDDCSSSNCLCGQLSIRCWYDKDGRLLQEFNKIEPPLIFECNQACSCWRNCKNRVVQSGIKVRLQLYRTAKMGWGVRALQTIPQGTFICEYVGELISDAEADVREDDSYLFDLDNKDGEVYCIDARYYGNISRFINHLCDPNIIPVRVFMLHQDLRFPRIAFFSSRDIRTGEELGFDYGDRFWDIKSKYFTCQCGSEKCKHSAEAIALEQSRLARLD
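Chemiluminescent proximity detection of H3K9 monomethylation, read after 10 min bead incubation in the dark. Reaction: 20 nM G9a, 500 nM biotin-H3K9 peptide, 20 uM SAM cofactor, 2 h, room temperature, following 15 min enzyme-compound preincubation.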
Sfp inh – inhibitors of Bacillus subtilis Sfp phosphopantetheinyl transferase; Potency, µM, inactives show largest response in the series, negative = inhibition, hits mostly inhibitors; 310,000 compounds, 3.5% hits; Biochemical Sfp PPTase activity, qHTS;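 also: the enzyme is Sfp with the accession as filed and its product quenches rhodamine fluorescence; 0% = enzyme reaction without inhibitor and -100% = no enzyme wells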
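Buffer: 50 mM Hepes-Na pH 7.6, 10 mM MgCl2, 0.01% Nonidet P-40, 0.01% BSA. Enzyme 15 nM, pre-exposed to compound 15 min; substrates then added and fluorescence change tracked over 30 min.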
* hit, by the source's call; ? = inconclusive; · = no result shown; ! = not confirmed by another sample; [ ] = remark or other dose. Calls follow the shape of the dose curve; as a rule, active = well fitted curve in the direction sought with a large enough effect; inconclusive = small, poorly fitted or top-dose-only effect, or another doubt; inactive = no such curve, though single readings can be large; an effect the other way counts as inactive or inconclusive. Potency is read from the fitted curve at half-maximal effect.

SMILES | ALOX12 inh | HP1b binding inh | JMJD2A Tudor | BAZ2B block | G9a inh | Sfp inh
O=C(NC1CCCC1)C(c1ccncc1)N(Cc1ccco1)C(=O)c1ccc(-c2ccccc2)[nH]1 (stereo not drawn) | -25.9% | ? | ? | 35.5µM* | ? | ?
CC(C)COCC(CN(Cc1ccccc1)c1ccccc1)N1CCCC1 (stereo not drawn) | ? | 35.0% | -2.9% | ? | 10µM*! | -18.5%
COCc1c(C(=O)N(C)Cc2ccccc2N2CCCC2)oc2ccccc12 | -18.6% | -30.5% | 44.7µM* | ? | 50.1µM* | ·
Cc1cccc(NC(=O)C2CCCN2S(=O)(=O)c2ccc3nc(-c4ccccc4)[nH]c3c2)c1 (stereo not drawn) | -21.1% | 11.9% | -22.7% | ? | -8.9%[59 µM] | ·
CSc1cccc(NC(=O)c2c(Cl)cnn2C)c1 | -2.0% | 9.3% | -16.0% | 9.1% | -21.0%[59 µM] | -13.0%
CCOC(=O)c1ccccc1NC1c2ccccc2C(=O)N1C1CCN(C(=O)OCC)CC1 (stereo not drawn) | 29.3% | 18.0% | -18.8% | -25.5% | 39.8µM* | -6.8%
COc1ccc(C(=O)Nc2ccc(S(=O)(=O)Nc3nccnc3OC)cc2)cc1OC | ? | 0.3% | -22.6% | -7.2% | -15.9%[59 µM] | 10.3%
CCOc1ccc(S(=O)(=O)N(CC(=O)N/N=C/c2ccc(-c3ccc([N+](=O)[O-])cc3)o2)c2ccccc2)cc1 | 31.6µM* | -21.5% | 28.2µM* | 22.4µM* | 1.58µM* | -20.3%
COC(=O)c1ccc2nc(C[C@@H]3C[C@@H](C(C)C)[C@H](CN(C)C)C=C3C)[nH]c2c1 | 17.1%[176 µM] | · | · | · | · | ·
C[N+]1(CCCCC[N+]2(C)CCCC2)CCCC1 | · | · | · | · | 11.9% | 2.8%
CCOC(=O)c1c(-c2ccccc2)csc1NC(=O)CSc1nc(N)cc(N)n1 | ? | -5.1% | -32.1% | -26.4% | ? | 8.8%
C/C(CC(C)(C)c1ccccc1)=N\NS(=O)(=O)c1ccccc1 | -9.6% | 38.9% | -7.5% | -21.6% | 25.1µM* | 9.1%
COCCCNC(=O)CC(NCCCOC)C(=O)O (stereo not drawn) | ? | -11.8% | -14.6% | -21.8% | ? | 4.5%
c1ccc(-c2nnc(SCc3nnc(-c4cccs4)o3)o2)cc1 | 1.1% | 25.8% | -12.3% | 50.1µM* | ? | -8.2%
Cc1cc(=O)c2c(O)c(O)ccc2o1 | ? | 6.9% | 3.16µM* | ? | 1.78µM* | 79.4µM*
FC(F)Oc1ccc(/C=N/c2c(-c3ccc(OC(F)F)cc3)nc3n2CCS3)cc1 | 16.6% | ? | 50.1µM* | ? | ? | 6.3%
O=C(O)C1=NN(c2ccccc2)C(=O)CC1 | ? | 29.2% | -2.8% | ? | -2.4% | 8.3%
COc1ccc(NC2(c3ccc(Cl)cc3)C(=O)c3ccccc3C2=O)cc1 | 15.4% | 14.1µM* | 56.2µM* | 14.1µM* | 28.2µM* | 17.4%
COc1ccc2[nH]c3c(c2c1)CCNC31CCN(C(=O)c2ccc(C)nc2)CC1 | 33.8% | · | · | · | · | ·
Cc1cc(C(=O)CSc2ccc3c(c2)OCCO3)c(C)n1C1CC1 | -20.8% | -15.3% | -26.2% | 79.4µM* | ? | -17.8%
c1ccc2c(c1)nnn2Cc1nnc2sc(-c3ccc4c(c3)OCCO4)nn12 | ? | -35.9% | -29.4% | -1.2% | ? | 17.8µM*
O=C(c1ccc(F)cc1)c1ccccc1C(=O)N1CCN(C(=O)CCC2CCCC2)CC1 | 9.9% | · | · | · | · | ·
CC(C)C[C@@H]1N[C@H](C(=O)NCCN(C)C)Cc2cn(CC3CC3)c3cccc1c23 | 49.1%[176 µM] | · | · | · | · | ·
Cc1ccc(NC(=O)CC(=O)Nc2ccc(C)cc2C)c(C)c1 | -20.9% | 51.2% | -2.9% | 3.4% | 5.5% | 1.5%
Clc1cccc(-c2ccc(CNCc3ccccn3)o2)c1 | -3.0% | -15.8% | 56.2µM* | 22.4µM* | 20µM* | 79.4µM*
SMILES | ALOX12 inh | HP1b binding inh | JMJD2A Tudor | BAZ2B block | G9a inh | Sfp inh
C=CCn1c(SCc2ccc(C#N)cc2)nnc1-c1cccc(OC)c1 | -21.8% | 13.4% | 1.5% | -2.1% | 0.9% | 11.0%
Cc1ccc(NC(=O)CCNC(=O)c2ccc(Br)cc2)cc1S(=O)(=O)N1CCCCCC1 | -8.3% | 6.0% | -17.9% | 0.8% | 50.1µM* | ·
COc1cc(-c2nc3n(n2)C(c2ccncc2)C2=C(CCCC2=O)N3)cc(OC)c1OC (stereo not drawn) | -9.4% | 18.9% | -22.7% | -14.6% | -3.8% | 7.0%
O=C(NNc1ccc(Cl)cc1)c1cccs1 | ? | 19.3% | -30.3% | -18.6% | 10µM* | -1.1%
CCN(CC)c1ccc(C=C2SC(=S)NC2=O)cc1 | -1.1% | ? | ? | · | · | ·
Cc1c(N2C(=O)C(=O)/C(=C(/O)c3ccc(Cl)cc3)C2c2ccccc2)c(=O)n(-c2ccccc2)n1C (stereo not drawn) | -25.8% | 28.6% | ? | -28.1% | -18.6%[59 µM] | 21.2%
Cc1nn(-c2ccccc2)c(C)c1NC(=O)COC(=O)CC(C)c1ccccc1 (stereo not drawn) | -16.1% | 26.7% | 15.8µM* | 7.9% | ? | ·
COc1ccc(/C=C(\C#N)c2nc3ccccc3[nH]2)cc1O | 0.0% | 4.9% | ? | -29.0% | ? | 3.8%
C/C(=N\NC(=O)c1nnn(-c2nonc2N)c1CN(C)c1ccccc1)c1ccc(O)cc1 | 1.0% | 29.3% | -13.7% | -5.8% | 0.5% | 1.1%
CNCCN1C(=O)CC[C@H]2CN(C(=O)CCc3ccsc3)CC[C@H]21 | 27.9% | · | · | · | · | ·
CCOC(=O)c1[nH]c(C)c(/C(Br)=C/Br)c1C | 6.31µM* | · | · | · | · | ·
O=C(CN1CCN(Cc2cnc(-c3ccccn3)nc2)CC1)N1CCCC1 | 73.9% | · | · | · | · | ·
Cc1oc2c(c1C(=O)c1ccccc1)C(=O)C(=O)c1ccccc1-2 | ? | -28.9% | ? | 44.7µM* | ? | 50.1µM*
COCCN(CCOC)C(=O)c1ccc(SCc2ccc(C)cc2)c([N+](=O)[O-])c1 | -2.4% | -15.2% | -32.6% | ? | 56.2µM* | -6.9%
CCOc1ccccc1NC(=O)c1ccc(S(=O)(=O)N2CCOCC2)cc1 | ? | 40.1% | -5.2% | 2.4% | -0.1% | 10.5%
Cc1ccc(-c2nc3c4ccccc4n(CC(=O)N4CCN(c5ccc(F)cc5)CC4)c(=O)n3n2)cc1 | -18.9% | 13.9% | -1.6% | -2.1% | 2.9%[59 µM] | ·
CC1=CC(C)(C)n2c(O)c(N=N)c3c(C)ccc1c32 | 4.6% | -16.4%[57 µM] | 44.7µM* | ? | 50.1µM* | 12.2%
CCOc1cc(CNc2ccc(N3CCCC3)cc2)cc(Cl)c1OC | ? | 20µM* | 11.2µM* | 12.6µM* | 10µM* | ?
Cc1cccc(NC(=O)CNC(=O)c2cc(C3CC3)nn2-c2ccccc2)c1C | 1.4% | 19.6% | -18.6% | -11.5% | 50.1µM* | ·
